Source: PubChem (The Scripps Research Institute Molecular Screening Center)
Ba/F3 V617F tox – reduced viability of JAK2V617F-dependent Ba/F3 cells, primary screen, JAK2V617F inhibitor project, cell-based, Ba/F3 EpoR-JAK2V617F, luminescence | ATP luminescence | inhibition, % at 5.6 µM | 220,000 tested, 1.1% active | AID 1446, 2008;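 active means inhibition above the campaign mean plus 3 SD over all tested compounds, cut at about 24% in these data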;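 further: cytokine-independent growth of Ba/F3 cells driven by EpoR plus mutant JAK2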
GPR7 antagonist – GPR7 receptor antagonists, primary screen, cell-based, fluorescence, single concentration; GPR7-expressing cells, fluorescence antagonist assay; Neuropeptides B/W receptor type 1 (Homo sapiens), P48145; inhibition, % at 4.4 µM; 290,000 tested, 1.1% active; in the data active means inhibition above about 16%, passing the limit was not always enough;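 further: cells stimulated with the agonist NPW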
Target sequence (P48145 whole entry, looked up): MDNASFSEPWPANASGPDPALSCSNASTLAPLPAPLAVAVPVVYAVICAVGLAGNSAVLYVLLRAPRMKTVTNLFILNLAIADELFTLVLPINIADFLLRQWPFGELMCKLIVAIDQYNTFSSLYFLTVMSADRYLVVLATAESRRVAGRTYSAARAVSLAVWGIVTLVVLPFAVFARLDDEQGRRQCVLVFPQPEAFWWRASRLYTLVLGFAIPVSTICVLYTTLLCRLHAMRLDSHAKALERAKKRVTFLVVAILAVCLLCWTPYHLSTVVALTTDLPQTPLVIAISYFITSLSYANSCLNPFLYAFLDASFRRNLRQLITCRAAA
IEC-6 tox – cytotoxicity in IEC-6 intestinal epithelial cells, primary screen, cytotoxicity control for KLF5 inhibitor project, cell-based, luminescence. inhibition, % at 5 µM. AID 1825, 2009. 290,000 tested, 0.78% active. IEC-6 cytotoxicity, luminescence viability; in the data active means inhibition above about 22%
DNA FID counter – compounds displacing fluorescent DNA intercalator, primary screen, artefact control for HCV NS3 helicase inhibitor project, biochemical, FID fluorescence; DNA fluorescent intercalator displacement; 290,000 tested, 0.17% active; inhibition, % at 7.9 µM; in the data active means inhibition above about 37%;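 further: higher means more ethidium bromide displaced from hairpin DNA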
BaF3 parental – parental Ba/F3 cell viability inhibition, counter-screen for JAK2V617F inhibitor project, murine pro-B, CellTiter-Glo luminescence; CellTiter-Glo ATP luminescence; inhibition, % at 5.6 µM; 220,000 tested, 1.1% active; AID 1486, 2009;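 active means inhibition above a per-campaign cutoff, the mean inhibition of all tested compounds plus 3 SD, cut at about 27% in these data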
KLF5 inhibitor – KLF5 expression inhibitors, primary screen, DLD-1 cells, luminescence. DLD-1 KLF5 promoter-luciferase reporter. inhibition, % at 5 µM. 290,000 tested, 0.23% active. AID 1700, 2009;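 active means inhibition above a per-plate limit of that plate's mean compound inhibition plus 3 SD, cut at about 60% in these data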;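 further: higher means less KLF5 promoter-driven luciferase light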
Large screens that a line does not name were inactive. Shown are actives, neighbours in structure and some others; about 2.6% of the full set was active somewhere.

O=C(Cc1cccs1)N=Nc1c(O)[nH]c2ccccc12	none
CCOP(=O)(/C(C#N)=C(\C)O)c1ccccc1 (configuration not stated)	BaF3 parental 81
O=C(c1ccc2c(c1)OCO2)N1CCCC(c2ccccc2)C1 (configuration not stated)	BaF3 parental 33
CCc1n(CC(O)COCC2CC=CCC2)c2ccccc2[n+]1C (configuration not stated)	Ba/F3 V617F tox 25.6, BaF3 parental 35.0
Oc1c(C(Nc2cccc(C(F)(F)F)c2)c2ccncc2)ccc2cccnc12 (configuration not stated)	none
Cc1[nH]c2ccccc2c1CCN(Cc1cccnc1)C(=S)Nc1cccc(F)c1	Ba/F3 V617F tox 27, BaF3 parental 30
Cc1ccc(C(=O)NC(=S)/C=C2\N(C)c3ccccc3C2(C)C)cc1	BaF3 parental 36
Cn1c(=O)n(C)c2cc(NS(=O)(=O)c3ccc(C(C)(C)C)cc3)ccc21	BaF3 parental 29.9
Cc1nc(SCCO)c([N+](=O)[O-])[nH]1	none
COc1cc(-c2onc3ccc(Br)cc23)cc(OC)c1OC	Ba/F3 V617F tox 69, BaF3 parental 79
O=C(Cn1nnc(-c2ccccc2Cl)n1)N1CCCCC1	none (no result: Ba/F3 V617F tox, BaF3 parental)
COc1ccc(C2C(C(=O)c3sc(C)nc3C)=C(O)C(=O)N2CCN(C)C)cc1OC (configuration not stated)	none
CN1/C(=C/C(=S)NC(=O)C2CCC2)C(C)(C)c2ccccc21	BaF3 parental 30
Cc1ccc(C)c(C(=O)c2ccccc2NC(=O)c2ccccn2)c1	none (no result: Ba/F3 V617F tox, BaF3 parental)
O=C(N/N=C/c1ccc(N2CCOCC2)cc1)c1cccs1	none
CCn1c(C)[n+](CC(O)COCC2CC=CCC2)c2ccccc21 (configuration not stated)	Ba/F3 V617F tox 26.6, BaF3 parental 40.6
CC(C)c1onc(C(=O)Nc2sc3c(c2C#N)CCC3)c1[N+](=O)[O-]	none
Cc1c(NC(=S)/C=C2\N(C)c3ccccc3C2(C)C)c(=O)n(-c2ccccc2)n1C	BaF3 parental 50
Cc1ccccc1Nc1sc(C(=O)Nc2cccc(Cl)c2)c(N)c1C(N)=O	none
COc1ccc(CCNC2=NCCS2)cc1	none
CCC(=O)NC1=C(Cl)C(=O)C(NC(=O)CC)=C(Cl)C1=O	IEC-6 tox 73.2
COC(=O)c1ccccc1NC(=O)Cn1c(-c2nonc2N)nc2ccccc21	Ba/F3 V617F tox 50, IEC-6 tox 35, BaF3 parental 50
O=C(O)c1ccc(Nc2nc3ccc(Cl)cc3[nH]2)cc1	none (no result: Ba/F3 V617F tox, BaF3 parental)
Cc1ccc[n+](C(C)C(=O)c2ccc(-c3ccccc3)cc2)c1 (configuration not stated)	Ba/F3 V617F tox 57.7, BaF3 parental 68.7
O=C1C2CC=CCC2C(=O)N1c1ccc(NCCc2ccc(Cl)cc2)c([N+](=O)[O-])c1 (configuration not stated)	none
O=C(NCCc1csc(-c2cccnc2)n1)c1ccco1	BaF3 parental 96
COc1ccc(CCNc2c(C)c(C)nc3ncnn23)cc1	Ba/F3 V617F tox 50.5, BaF3 parental 57.9
Cc1cc[n+](C(C)C(=O)c2ccc(-c3ccccc3)cc2)cc1 (configuration not stated)	Ba/F3 V617F tox 81.0, BaF3 parental 66.5
O=C(Cn1c(C(=O)N2CCN(C3CCCCC3)CC2)cc2sccc21)c1ccccc1	GPR7 antagonist 20
O=C(CNC(=O)c1ccc(Cl)cc1)NC1CCCCC1	none (no result: Ba/F3 V617F tox, BaF3 parental)
COc1cc(CNCC(C)C)cc(Br)c1OCC(=O)Nc1ccccc1	GPR7 antagonist 18.3
CCc1cccc(C)c1NC(=O)COn1nnc2ccc(C(F)(F)F)cc21	none
Cc1ccsc1-c1n[nH]c(=S)n1CC(C)C	none
COC(=O)C1CCN(C(=O)C(C)Oc2ccc(Cl)cc2Cl)CC1 (configuration not stated)	GPR7 antagonist 20
COc1ccc(OC)c(CNC(=O)C2CCCN(S(=O)(=O)N3CC(C)CC(C)C3)C2)c1 (configuration not stated)	none (no result: Ba/F3 V617F tox, BaF3 parental)
O=C(CCCSc1nc2ccccc2[nH]1)N1CCN(c2ccc([N+](=O)[O-])cc2)CC1	GPR7 antagonist 18
CCc1ccccc1NC(=S)/N=C(\N)Nc1nc(C)c2cc(C)ccc2n1	Ba/F3 V617F tox 54, BaF3 parental 55
CCCN1CCC(=O)N([C@H](COc2ccccc2)Cc2ccccc2)CC1	none (no result: Ba/F3 V617F tox, BaF3 parental)
CCn1c(SCC(=O)N2c3ccccc3CCc3ccccc32)nnc1-c1ccc(OC)cc1	none
COC(=O)c1ccccc1NC(=O)c1cc(OC)cc(OC)c1	none
CC1=CC(=O)C=C(C)C1=NOS(=O)(=O)c1ccccc1	Ba/F3 V617F tox 76, GPR7 antagonist 40, BaF3 parental 48
CCOC(=O)c1ccccc1NC(=O)CN(c1ccc(OCC)cc1)S(C)(=O)=O	Ba/F3 V617F tox 27, BaF3 parental 37
COc1ccccc1-c1c(-c2ccc(OCC(=O)NN)cc2O)n[nH]c1C(F)(F)F	none
CCN(CC)S(=O)(=O)c1cccc(C(=O)Nc2ccccc2C(=O)N2CCOCC2)c1	none
CCn1cc(C(=O)NN)c(=O)c2cc(F)c(N3CCN(C)CC3)cc21	none (no result: Ba/F3 V617F tox, BaF3 parental)
O=C(NC1CCCCCC1)C1C2C=CC3(CN(Cc4cccnc4)C(=O)C13)O2 (configuration not stated)	none
O=S(=O)(c1ccc2ccccc2c1)N1CCN(C(=S)Nc2ccc(F)cc2)CC1	BaF3 parental 35.0
Cc1ccc(/C(O)=C2\C(=O)C(=O)N(CC(C)O)C2c2ccccn2)cc1 (configuration not stated)	none
Cc1ccc(NC(=S)/N=C(\N)Nc2nc(C)c3cc(C)c(C)cc3n2)cc1C	BaF3 parental 38
CCOC(=O)N1CCN(Cc2ccc(O)c3ncccc23)CC1	none
COc1cccc(NC(=O)CSc2nc3ccccc3c(=O)n2C)c1	none (no result: Ba/F3 V617F tox, BaF3 parental)
O=[N+]([O-])c1ccc(N2CCNCC2)cc1Sc1nc2ccccc2[nH]1	DNA FID counter 40
COc1cc(C)ccc1OCCCOc1cc(C)ccc1Cl	none
COCCOCC(O)CN1CCN(c2ccccc2)CC1 (configuration not stated)	none
COC(=O)CSc1nc2ccccc2n1CC(=O)N(C(C)C)C(C)C	none
CS(=O)(=O)N1CCN(c2c(Cl)cccc2[N+](=O)[O-])CC1	BaF3 parental 51
COc1cc2c(cc1OC)C(c1cccc(C)c1)CC(=O)N2 (configuration not stated)	none
O=C(N/N=C/c1ccc(Cl)cc1)c1sccc1OCc1ccc(F)cc1	Ba/F3 V617F tox 72, BaF3 parental 47
Cn1c(=O)[nH]c(=O)c2c1nc1n2CCS1	none
CCN(CC)CCNC(=O)c1cn(CC)c2cc(N3CCN(C)CC3)c(F)cc2c1=O	DNA FID counter 38 (no result: Ba/F3 V617F tox, BaF3 parental)
COc1ccc(CCc2nnc(N)s2)cc1OC	none (no result: Ba/F3 V617F tox, BaF3 parental)
